The source made the active and inactive calls.
Assays:
[1] = tested on: Plasmodium falciparum Sir2 (PF13_0152, Sir2A); assay: pfSir2 binders on small-molecule microarrays, primary screen, biochemical, small-molecule microarray, 635 nm fluorescence (AID 1098); conditions: small-molecule microarray binding, fluorescence 635 nm; higher = more signal;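 further: score merges spot fluorescence intensity with its signal-to-noise ratio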
[2] = small-molecule microarray binders of probe aDKK1, primary screen, biochemical, biotinylated probe, 635/667 nm fluorescence (AID 1099); conditions: higher = more signal;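 further: score merges 667nm spot fluorescence with signal to noise across triplicate slides; reference of the scale not given here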
[3] = small-molecule microarray binders of probe aCHRDL2, primary screen, biochemical, biotinylated probe, 635/667 nm fluorescence (AID 1100); conditions: higher = more signal
[4] = splicing luciferase reporter signal modulators, primary screen, spliceosome inhibition project, cell-based, HEK293, splice +/- reporter (AID 1101); conditions: luminescence, 24 h, higher = more signal, called active from +8 up or from −8 down;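 further: HEK293 cells carrying a splicing-competent luciferase reporter gene; test concentration not given here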
[5] = molecular target: Fibroblast growth factor 10 (Homo sapiens) (UniProt O15520); assay: FGF10 binders on small-molecule microarrays, primary screen, biochemical, small-molecule microarray, 635 nm fluorescence (AID 1102); conditions: FGF10 binding, fluorescence 635 nm, higher = more signal
[6] = tested on: glycogen synthase kinase-3 (GSK3A per assay name; protocol says GSK3B); assay: GSK3 binders on small-molecule microarrays, primary screen, biochemical, small-molecule microarray, 635 nm fluorescence, GSK3A (AID 1103); conditions: small-molecule microarray binding, fluorescence 635 nm; higher = more signal; further: the record names both GSK3A and GSK3B
[7] = molecular target: Epidermal growth factor receptor (Homo sapiens) (UniProt P00533); assay: EGFR binders on small-molecule microarrays, primary screen, biochemical, small-molecule microarray, 635 nm fluorescence (AID 1104); conditions: EGFR binding, higher = more signal;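 further: score merges 667 nm emission intensity with spot signal to noise over triplicate slides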
[8] = molecular target: Follistatin-related protein 3 (Homo sapiens) (UniProt O95633); assay: FSTL3 binders on small-molecule microarrays, primary screen, biochemical, small-molecule microarray, 635 nm fluorescence (AID 1105); conditions: FSTL3 binding, higher = more signal;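 further: score merges emission near 667 nm and signal to noise per printed spot across three slides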
[9] = molecular target: Dickkopf-related protein 1 (Homo sapiens) (UniProt O94907); assay: DKK1 binders on small-molecule microarrays, primary screen, biochemical, small-molecule microarray, 635 nm fluorescence scan (AID 1106); conditions: DKK1 binding, higher = more signal;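 further: score merges emission near 667 nm with signal to noise over three replicate slides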
[10] = tested on: Inhibin beta A chain (activin A); assay: INHBA (activin A) binders on microarrays, primary screen, biochemical, small-molecule microarray, 635 nm fluorescence scan (AID 1107); conditions: small-molecule microarray binding, higher = more signal;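 further: mouse activin A protein probed at 4.33 µg/mL on printed slides; score merges bound-protein fluorescence near 667 nm with spot signal-to-noise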

Sequence of Epidermal growth factor receptor (Homo sapiens) (P00533 whole entry, looked up): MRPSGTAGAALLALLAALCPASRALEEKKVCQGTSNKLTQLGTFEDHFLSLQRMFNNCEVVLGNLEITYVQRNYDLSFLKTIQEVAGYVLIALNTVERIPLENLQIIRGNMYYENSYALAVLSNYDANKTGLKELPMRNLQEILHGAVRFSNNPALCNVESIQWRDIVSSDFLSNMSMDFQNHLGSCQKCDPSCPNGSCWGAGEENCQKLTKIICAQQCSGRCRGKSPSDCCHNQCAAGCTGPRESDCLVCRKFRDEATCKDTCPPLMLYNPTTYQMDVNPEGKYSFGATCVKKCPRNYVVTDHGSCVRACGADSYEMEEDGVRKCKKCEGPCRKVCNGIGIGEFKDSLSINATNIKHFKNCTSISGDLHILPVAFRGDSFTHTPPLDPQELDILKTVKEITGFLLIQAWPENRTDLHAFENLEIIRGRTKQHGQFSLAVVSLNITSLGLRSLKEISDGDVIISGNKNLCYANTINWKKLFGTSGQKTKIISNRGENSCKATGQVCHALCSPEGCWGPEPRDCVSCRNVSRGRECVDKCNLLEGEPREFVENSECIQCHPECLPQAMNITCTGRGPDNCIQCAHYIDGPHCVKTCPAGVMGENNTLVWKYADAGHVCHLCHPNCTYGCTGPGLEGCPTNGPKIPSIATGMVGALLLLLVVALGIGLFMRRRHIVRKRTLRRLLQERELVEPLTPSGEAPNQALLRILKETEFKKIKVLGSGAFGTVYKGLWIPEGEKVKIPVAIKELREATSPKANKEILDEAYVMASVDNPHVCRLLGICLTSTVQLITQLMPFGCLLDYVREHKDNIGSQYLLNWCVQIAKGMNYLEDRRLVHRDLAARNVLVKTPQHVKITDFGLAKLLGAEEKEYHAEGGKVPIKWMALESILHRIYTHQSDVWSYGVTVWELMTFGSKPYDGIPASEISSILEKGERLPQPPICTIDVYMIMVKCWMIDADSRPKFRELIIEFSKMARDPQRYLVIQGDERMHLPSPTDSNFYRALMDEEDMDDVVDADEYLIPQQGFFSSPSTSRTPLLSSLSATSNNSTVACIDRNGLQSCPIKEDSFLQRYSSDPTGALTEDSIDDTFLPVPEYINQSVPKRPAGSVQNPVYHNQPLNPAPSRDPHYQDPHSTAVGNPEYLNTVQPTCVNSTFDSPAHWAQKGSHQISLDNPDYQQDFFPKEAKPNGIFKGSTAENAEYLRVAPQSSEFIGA
Sequence of Dickkopf-related protein 1 (Homo sapiens) (O94907 whole entry, looked up): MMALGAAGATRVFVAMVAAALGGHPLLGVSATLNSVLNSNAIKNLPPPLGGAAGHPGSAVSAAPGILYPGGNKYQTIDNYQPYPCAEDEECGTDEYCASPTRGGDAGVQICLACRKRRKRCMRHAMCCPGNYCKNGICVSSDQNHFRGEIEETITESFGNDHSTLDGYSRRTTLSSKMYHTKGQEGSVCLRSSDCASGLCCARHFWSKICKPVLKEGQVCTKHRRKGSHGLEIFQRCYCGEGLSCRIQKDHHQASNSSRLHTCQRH
Sequence of Fibroblast growth factor 10 (Homo sapiens) (O15520 whole entry, looked up): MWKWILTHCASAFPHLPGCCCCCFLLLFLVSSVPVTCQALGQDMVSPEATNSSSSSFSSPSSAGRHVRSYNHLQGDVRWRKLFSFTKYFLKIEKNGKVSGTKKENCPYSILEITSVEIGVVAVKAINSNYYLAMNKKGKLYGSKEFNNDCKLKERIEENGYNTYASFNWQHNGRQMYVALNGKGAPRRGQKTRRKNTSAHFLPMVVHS
Sequence of Follistatin-related protein 3 (Homo sapiens) (O95633 whole entry, looked up): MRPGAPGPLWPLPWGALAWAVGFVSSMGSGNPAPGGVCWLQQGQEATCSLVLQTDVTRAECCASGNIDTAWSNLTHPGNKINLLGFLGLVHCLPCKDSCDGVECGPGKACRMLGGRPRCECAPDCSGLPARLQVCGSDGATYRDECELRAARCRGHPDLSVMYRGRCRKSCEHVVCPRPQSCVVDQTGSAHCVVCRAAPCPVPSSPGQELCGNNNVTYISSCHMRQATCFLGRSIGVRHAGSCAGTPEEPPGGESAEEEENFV

| SMILES | composite z-score [1] | composite z-score [2] | composite z-score [3] | z-score [4] | composite z-score [5] | composite z-score [6] | composite z-score [7] | composite z-score [8] | composite z-score [9] | composite z-score [10] |
| --- | --- | --- | --- | --- | --- | --- | --- | --- | --- | --- |
| CN(C)CCCC[C@@H]1NC(=O)[C@@H]2C[C@H](C(=O)NCCCCCCN)[C@H](c3cccc(OCCO)c3)N2C1=O | 0.891 | 0.956 | 0.584 | -0.502 (inactive) | 0.894 | 1.22 | 0.0249 | 0.0587 | 0.603 | 0.6 |
| COc1ccc(CCNC(=O)[C@@]2(C)c3ccccc3C(=O)N(C(C)C)[C@H]2c2ccc(CO)cc2)cc1 | 0.5 | 0.056 | -0.0776 | -0.36 (inactive) | 0.558 | -0.0218 | 0.41 | 0.335 | 0.503 | 0.918 |
| O=C(c1ccccc1)N1Cc2ccccc2C[C@@]2(COC(c3ccc(OCCCO)cc3)=N2)C1=O | 1.5 | 0.298 | 0.657 | 0.372 (inactive) | 1.1 | 1.29 | 0.0545 | 0.796 | 0.146 | 0.7 |
| COCCOC(=O)N1C(=O)[C@@]2(c3cc(C#CCC(C(=O)OC)C(=O)OC)ccc31)[C@H](C(=O)Nc1nc3ccccc3s1)[C@H]1C(=O)O[C@H](c3ccccc3)[C@H](c3ccccc3)N1[C@@H]2c1ccccc1OCCO | 1.52 | 0.467 | 0.76 | 0.952 (inactive) | 0.634 | 1.04 | 0.231 | 1.29 | -0.154 | 0.046 |
| COc1ccc(C(O)C2C=CC3C(=O)N(Cc4ccccc4)C(=O)C3N2n2cnnc2)cc1OCc1ccccc1 (stereo not given) | 0.504 | -0.0756 | 0.432 | -1.91 (inactive) | -0.245 | 0.332 | -0.283 | 0.308 | -0.192 | 0.586 |
| CN(C)CCCC[C@@H]1NC(=O)[C@H]2C[C@@H](C(=O)NCCCCCCN)[C@@H](c3ccc(O)cc3)N2C1=O | 0.436 | 1.6 | 1.07 | -0.193 (inactive) | 1.52 | 1.29 | 0.247 | 1.41 | 0.644 | 1.17 |
| CC(C)c1ccc(NN2C(C(O)c3ccc(B(O)O)cc3)C=CC3C(=O)N(c4ccccc4)C(=O)C32)cc1 (stereo not given) | 1.24 | 0.942 | 1.05 | 0.844 (inactive) | 1.11 | 1.25 | -0.109 | 1.38 | -0.381 | 0.849 |
| CC(C)=CCCC(C)=CC(O)C1C=CC2C(=O)N(C)C(=O)C2N1Nc1ccccc1 (stereo not given) | 0.854 | 0.473 | 0.55 | 3.04 (inactive) | 0.914 | 1.31 | 1.52 | 1.47 | 0.893 | 1.07 |
| NC(=O)NCC#Cc1ccc2c(c1)[C@]1(C(=O)N2)[C@H](C(=O)Nc2nc3ccccc3s2)[C@H]2C(=O)O[C@H](c3ccccc3)[C@H](c3ccccc3)N2[C@@H]1c1ccccc1OCCO | 1.23 | 1.83 | -0.202 | -0.137 (inactive) | 1.27 | 0.261 | 0.997 | 1.02 | 1.44 | 1.08 |
| [N-]=[N+]=NCc1ccccc1C[C@]1(C(N)=O)COC(c2ccc(OCCCO)cc2)=N1 | 0.806 | 1.13 | 1.36 | -1.52 (inactive) | 0.23 | 0.812 | -1.04 | -0.0511 | -0.2 | 0.636 |
| COCCOC(=O)N1C(=O)[C@@]2(c3cc(C#Cc4ccc(OC)cc4)ccc31)[C@H](c1ccccc1OCCO)N1[C@H](c3ccccc3)[C@H](c3ccccc3)OC(=O)[C@H]1[C@@H]2C(=O)NC[C@H](O)c1ccccc1 | 1.23 | 0.201 | 0.145 | -0.352 (inactive) | 1.14 | 0.748 | 0.544 | 1.43 | 0.696 | 0.53 |
| CCC[C@@H]1C[C@@]1(CCC)[C@@H](NS(=O)(=O)c1cccc2cccnc12)c1ccc(Cl)cc1 | -0.318 | 0.916 | 1.1 | 0.109 (inactive) | 0.044 | -0.594 | -0.484 | -0.445 | -0.35 | 1.04 |
| CC(C)N1C(=O)c2ccccc2[C@](C)(C(=O)NCCN2CCOCC2)[C@@H]1c1ccc(CO)cc1 | 0.24 | -0.0879 | 0.987 | 0.0672 (inactive) | -0.499 | -0.608 | -1.13 | -0.115 | -0.75 | 0.503 |
| C=C(C)[C@@H]1CC=C(C(O)C2C=CC3C(=O)N(c4ccccc4)C(=O)C3N2Nc2ccccc2)CC1 (stereo not given in full) | 0.972 | 1.06 | 0.906 | 0.0541 (inactive) | 0.852 | 1.32 | -0.747 | 1.15 | 0.364 | 0.622 |
| CN(C)C(=O)[C@]1(Cc2ccccc2N=[N+]=[N-])N=C(c2ccc(OCCCO)cc2)O[C@@H]1c1ccccc1N=[N+]=[N-] | 1.11 | 1.72 | 1.01 | -0.727 (inactive) | 0.885 | -0.0929 | 0.405 | 1.3 | 0.172 | 1.14 |
| COCCOC(=O)N1C(=O)[C@@]2(c3cc(C#CCC(C(=O)OC)C(=O)OC)ccc31)[C@H](c1ccccc1OCCO)N1[C@H](c3ccccc3)[C@H](c3ccccc3)OC(=O)[C@H]1[C@@H]2C(=O)NC[C@H](O)c1ccccc1 | 1.36 | 0.877 | 0.326 | 3.84 (inactive) | 1.05 | 1.29 | 1.17 | 1.23 | 0.66 | 0.619 |
| COc1cccc(-c2cccc(=O)o2)c1 | 1.37 | 0.956 | 0.513 | 0.742 (inactive) | 0.423 | -0.21 | 0.482 | 0.148 | 0.143 | 1.15 |
| C[C@@]1([C@@H](NC(=O)c2ccc(-c3ccccc3)cc2)c2ccc(Cl)cc2)C[C@H]1C1CCCCC1 | 0.78 | 1.13 | 1.07 | -1.82 (inactive) | 0.575 | 0.787 | 0.0292 | 0.313 | -0.131 | 0.387 |
| CC(C)(C)OC(=O)CC[C@]1(C(=O)N2CCOCC2)N=C(c2ccc(OCCCO)cc2)O[C@H]1c1ccccc1N=[N+]=[N-] | 1.5 | 0.653 | 0.854 | -0.921 (inactive) | 1.18 | 1.2 | -0.0405 | 0.0265 | 0.283 | 0.936 |
| C=C(CCCC)C(=O)CC[C@@H](OC(=O)c1ccccc1-c1ccccc1C(=O)O)c1ccc(OCCO)cc1 | 1.19 | -0.0379 | 0.0075 | 0.962 (inactive) | 0.969 | 0.585 | -0.181 | 0.668 | 0.55 | 1.42 |
| COC(=O)C[C@H]1O[C@]2(C(=O)N(C)c3ccccc32)[C@@H](C)[C@@H]1[Si](C)(C)F | -0.0042 | -0.113 | -0.583 | -1.8 (inactive) | 0.96 | 0.557 | 0.616 | 0.774 | 0.695 | 0.369 |
| CC(C)C(O)C1C=CC2C(=O)N(c3ccccc3)C(=O)C2N1Nc1ccc([N+](=O)[O-])cc1 (stereo not given) | 0.0242 | 0.814 | 0.761 | 0.735 (inactive) | 0.635 | 0.368 | -0.0978 | 0.29 | -0.467 | 0.85 |
| CC(C)C(=C=CC[C@@H](O)c1ccc(OCCO)cc1)C[C@@H](O)c1ccccn1 | 0.595 | -0.0166 | -0.495 | 0.106 (inactive) | 1.6 | 0.854 | 0.124 | 1.06 | 1.76 | 0.59 |
| CCOC(=O)C[C@H]1[C@H](OC(=O)c2ccc(C(=O)c3ccccc3)cc2)[C@@H](NC(=O)c2ccc3ccccc3n2)c2cc(OCCCO)ccc2N1C(=O)c1ccccc1 | 0.772 | 0.177 | 0.628 | 0.305 (inactive) | 0.719 | 1.28 | -0.278 | 0.806 | 0.271 | -0.177 |
| C=C(CCCC)/C(=C/C[C@H](OC(=O)c1ccncc1)c1ccccc1OCCO)c1cnc2ccccc2c1 | 0.869 | -0.037 | -0.286 | -0.292 (inactive) | 1.08 | 0.898 | 0.591 | 1.49 | 0.472 | 1.66 |
| CN(C)CCCCCCNC(=O)[C@H]1C[C@H]2C(=O)N[C@@H](CCCCN)C(=O)N2[C@H]1c1cccc(OCCO)c1 | 1.99 | 3.01 | 1.72 | -0.361 (inactive) | 1.43 | 1.48 | 1.63 | 1.65 | 2.49 | 1.43 |
| O=C(NC1CC1)[C@@H]1c2ccccc2C(=O)N(Cc2ccccc2Cl)[C@H]1c1ccc(CO)cc1 | 0.814 | 0.893 | 1.02 | -0.544 (inactive) | 0.474 | 1.24 | 0.186 | 0.654 | 0.63 | 1.17 |

Reference: PubChem BioAssay
